TDP1 block: blocks human tyrosyl-DNA phosphodiesterase 1. Q9NUW8. recombinant TDP1, AlphaScreen DNA substrate cleavage. Potency, µM (titrated, usually from 130 µM), inactives show at the highest dose activity change, negative = inhibition, actives largely listed as inhibitors. 0.28% of 350,000 active. AID 485290; also: % is scaled to controls: 0 for no effect and ±100 for the full control effect; nearly all actives have a fitted effect of over 40% in size
Target sequence (Q9NUW8 whole entry, looked up): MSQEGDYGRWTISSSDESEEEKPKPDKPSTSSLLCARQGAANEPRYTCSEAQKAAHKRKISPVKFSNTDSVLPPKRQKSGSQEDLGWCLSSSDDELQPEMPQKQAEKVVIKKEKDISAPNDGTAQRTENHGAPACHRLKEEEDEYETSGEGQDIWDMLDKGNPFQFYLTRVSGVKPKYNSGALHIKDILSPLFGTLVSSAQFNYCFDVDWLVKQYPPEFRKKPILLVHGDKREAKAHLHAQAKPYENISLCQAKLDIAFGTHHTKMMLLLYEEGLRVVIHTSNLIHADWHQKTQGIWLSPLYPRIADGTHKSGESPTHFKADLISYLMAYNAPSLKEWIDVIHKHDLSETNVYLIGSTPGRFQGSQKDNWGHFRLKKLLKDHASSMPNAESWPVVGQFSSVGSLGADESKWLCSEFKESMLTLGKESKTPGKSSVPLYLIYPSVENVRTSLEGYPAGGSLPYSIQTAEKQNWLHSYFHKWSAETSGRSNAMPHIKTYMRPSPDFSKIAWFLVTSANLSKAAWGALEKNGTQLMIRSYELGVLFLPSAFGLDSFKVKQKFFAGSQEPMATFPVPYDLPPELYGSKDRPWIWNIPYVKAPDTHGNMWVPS
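Tdp1 1 nM final; 15 min RT w/ cpd; substrate 15 nM, 5 min; beads 10 ug/ml, 10 min; AlphaScreen read. Neg ctrl: no enzyme.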
DT40 TDP1 no CPT: qHTS for Inhibitors of human tyrosyl-DNA phosphodiesterase 1 (TDP1): qHTS in cells in absence of CPT. DT40 Tdp1-/- hTDP1 cells, no CPT, ATP luminescence, 48 h. Potency, µM (top dose mostly 46.2 µM), for inactives: top-dose activity change, negative = growth inhibition, usual class: inhibitors. 15% of 420,000 active. AID 686978, 2013; also: % is scaled to controls: 0 for no effect and ±100 for the full control effect; nearly all actives have a fitted effect of over 55% in size
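Cells were dispensed at 400 per well, compounds added by pin tool, plates incubated ≥48 hr at 37 °C, then CellTiter-Glo added for 30 min at room temperature before luminescence reading. Line: DT40 Tdp1-/- complemented with hTDP1; camptothecin omitted.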
ClpP mod: qHTS Assay for Activators of ClpP; AID 651965, 2013; 1.9% of 340,000 active; purified B. subtilis ClpP, FRET peptide cleavage, 20 min; ATP-dependent Clp protease proteolytic subunit (Bacillus subtilis (strain 168)), P80244; Potency, µM (series often up to 57.5 µM), for inactives: at the highest dose activity change, negative = active; active = well fitted falling curve with a large enough effect; inconclusive = small, poorly fitted or top-dose-only effect; inactive = no such curve, though single readings can be large or run the other way; also: the source files actives as falling curves though it sought activators and does not explain the sign; nearly all actives have a fitted effect of over 65% in size
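Purified B. subtilis ClpP, 10 microg/mL final in Tris/HCl pH8 with KCl, BSA, glycerol and Tween-20, cleaved an Abz/nitrotyrosine-quenched decapeptide. Fluorescence (ex 320, em 430) was read at 0 and 20 min at room temperature. Delta was normalized to 5.8 microM ADEP and DMSO/no-enzyme controls.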
DT40 TDP1 CPT: DT40-hTDP1 cell growth loss with CPT | chicken DT40 Tdp1-/-;hTDP1 cells + 20 nM CPT, ATP luminescence, 48 h | Potency, µM (highest dose often 46.2 µM), for inactives: at the top dose activity change, negative = growth inhibition, actives largely listed as inhibitors | 12% of 420,000 active | AID 686979; also: % is scaled to controls: 0 for no effect and ±100 for the full control effect; nearly all actives have a fitted effect of over 55% in size
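Chicken DT40 Tdp1-/- cells complemented with human TDP1, 400 cells/well, exposed to compounds plus 20 nM camptothecin for at least 48 h at 37 C; viability read as ATP content by CellTiter-Glo luminescence.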
* marks the source's active call; other numbers are inactive results; ? = inconclusive; . = no result shown. Rows were chosen to be rich in hits. Some 17% of all compounds tested hit in one or more screens of this group. Unless noted, calls follow the shape of the dose curve; as a rule, active = well fitted curve in the direction sought with a large enough effect; inconclusive = small, poorly fitted or top-dose-only effect, or another doubt; inactive = no such curve, though single readings can be large; an effect the other way counts as inactive or inconclusive. Potency is read from the fitted curve at half-maximal effect.

SMILES | TDP1 block | DT40 TDP1 no CPT | ClpP mod | DT40 TDP1 CPT
CC1Sc2ccc(S(=O)(=O)N3CCN(c4cccc(Cl)c4)CC3)cc2NC1=O (configuration not stated) | 1% | ? | -1% | -22%
Cc1nc(NC(=O)c2ccccc2)sc1-c1csc(Nc2ccc(C(=O)O)cc2)n1 | 3% | 12µM* | . | 21µM*
CCCn1c(=O)c2sccc2n2c(CCCC(=O)NCCc3ccc(Cl)cc3)nnc12 | 0% | 21µM* | ? | ?
COc1cccc(-c2sc3ccc(OC)cc3c2-c2cc(F)cc(OC)c2)c1 | -8% | -27% | ? | -12%
CCCNC(=O)C1CCC(CNS(=O)(=O)c2ccc3c(c2)CC(C)N3C(C)=O)CC1 (configuration not stated) | 2% | ? | -3% | ?
COc1ccc(-n2nc(C(=O)NCC(=O)N3CCN(Cc4ccccc4)CC3)c3ccccc3c2=O)cc1 | -8% | ? | -6% | 23µM*
O=C(CNC(=S)NC(=O)c1cccs1)c1ccccc1 | -3% | 15µM* | 0% | 16µM*
COc1ccc(/C=C/C(=O)NCc2ccccn2)cc1OC | 9% | -3% | . | -9%
COC(=O)c1ccc(Cl)cc1NC(=O)NCCc1c(C)nn(C)c1C | 4% | ? | -16% | ?
Cc1ccc(NC(=O)C2CCCN(S(=O)(=O)c3ccc4c(c3)CCCC(=O)N4)C2)cc1N(C)C (configuration not stated) | 7% | . | 2% | .
COCCNC(=S)N1CCC2CC1c1c(Cl)cccc12 (configuration not stated) | . | ? | 1% | -24%
Cc1ccc(SC[C@H](c2ccccc2)N2CCN(CCc3ccccc3)CCC2=O)cc1 | 7% | 21µM* | 2% | ?
Cc1ccccc1CCNC(=O)c1cc2cc(S(=O)(=O)N3CCCCC3)ccc2n1C | 5% | 18µM* | -9% | 10µM*
CC1(C(=O)NS(=O)(=O)C2CC2)CCN(C(=O)c2ccccc2OC(F)(F)F)C1 (configuration not stated) | . | 0% | -3% | -4%
O=c1[nH]nc(-c2ccc(OCc3ccc(Cl)cc3Cl)cc2)o1 | . | 21% | -3% | -4%
COc1ccc2oc(=N)c(C(=O)Nc3ccccc3Cl)cc2c1 | . | -21% | 3% | -26%
CCN(CC(=O)NCc1ccc(F)cc1)C(=O)C1CCN(S(=O)(=O)c2ccc(C(C)C)cc2)CC1 | 1% | ? | -1% | ?
COc1cc(/C=N/NC(=O)c2ccoc2C)ccc1O | 2% | 16% | -7% | 14%
CNC(=O)CC1C(=O)N(c2ccc(F)cc2)C(=S)N1NC(=O)c1ccc(Cl)cc1 (configuration not stated) | . | -18% | . | 2%
Cn1c(C(=O)NCc2ccco2)cc2c(=O)[nH]c3ccccc3c21 | 0% | ? | 28µM* | -19%
CC(=O)Nc1cc(-c2cccc(C(=O)NCCN(C)C)c2)cn2c(-c3ccc(S(C)(=O)=O)cc3)cnc12 | . | -29% | 5% | 5%
COc1ccc(CCNC(=O)C2CCC(C(C)(C)C)CC2)cc1OC (configuration not stated) | 5% | ? | 1% | ?
COc1cccc([C@@H]2Oc3ccc(Br)cc3C(=O)[C@H]2OC(=O)Nc2ccc(OC(F)F)cc2)c1 | 14% | . | . | .
Nc1ccc(N2CCN(C(=O)c3ccco3)CC2)cc1 | 7% | 18µM* | -1% | 16µM*
O=C(c1ccc(S(=O)(=O)Nc2cccc(C(F)(F)F)c2)cc1)N1CCN(c2ccccc2O)CC1 | 4% | 23µM* | -1% | ?
SMILES | TDP1 block | DT40 TDP1 no CPT | ClpP mod | DT40 TDP1 CPT
O=C(CSc1nnc(-c2ccccc2)n1-c1ccccc1)c1cccs1 | -1% | 12µM* | -3% | ?
O=C(Nc1ccc(C(=O)OCc2cc(=O)n3nc(C4CC4)sc3n2)cc1)c1cccc(F)c1 | 1% | ? | -11% | 0%
CC1=C(C(=O)Nc2ccc(CC(=O)NCc3ccccc3C)cc2)SCCO1 | 5% | ? | -2% | ?
Cc1ccc(NC(=O)[C@H](NC(=O)[C@@H]2Cc3ccccc3CN2)c2ccccc2)c(C)c1 | 2% | -29% | -1% | ?
CC1CCN(Cc2c(C(=O)N/N=C/c3cccc(C(F)(F)F)c3)nnn2-c2nonc2N)CC1 | 3% | 15µM* | 0% | 15µM*
COc1ccc2[nH]c(=O)c(CN(CC3CCCO3)C(=O)Nc3ccccc3OC)cc2c1 (configuration not stated) | 0% | 10µM* | 28µM* | 13µM*
Cn1c(=O)n(Cc2ccc(Cl)cc2)c(=O)c2c1nc1n2CCN1Cc1ccco1 | 6% | 15µM* | 2% | ?
COc1ccc(-n2ccnc(NCCc3ccc(S(N)(=O)=O)cc3)c2=O)cc1 | 8% | -27% | -10% | 3%
FC(F)Sc1ccc(-n2cc(-c3ccc(Cl)cc3)[n+]3c2CCC3)cc1 | 8% | 8.2µM* | -1% | 9.2µM*
Cc1cnc(CNC(=O)C2(C)CCCN2CC(C)C)cn1 (configuration not stated) | . | -8% | -1% | -18%
N=c1n(CCCOc2ccccc2Cl)c2ccccc2n1CC(N)=O | . | 21µM* | . | 18µM*
CCCCN(Cc1ccco1)C(=O)c1cc2c(s1)-c1c(C)cccc1OC2 | -12% | 23µM* | 5% | ?
c1ccc(-c2csc3ncnc(N4CCOCC4)c23)cc1 | 6% | ? | . | -12%
Cc1ccc(Cl)cc1NC(=O)Cn1c(=O)c(CNc2ccccc2)cc2cc3c(cc21)OCCO3 | 6% | . | -25% | .
Nc1cccc(C(=O)N/N=C/c2ccsc2)c1 | 8% | -16% | -14% | -25%
CCc1cccc(NC(=O)CCS(=O)(=O)c2ccc(Br)cc2)c1 | . | 29µM* | 0% | 23µM*
CC(=O)NCCCN(Cc1ccc(Cl)c(Cl)c1)c1ccc(Br)cn1 | . | ? | -2% | ?
CN(CCNC(=O)c1cc2c(=O)n(C)c3ccccc3c2n1C)Cc1ccccc1 | 1% | ? | 5% | ?
COCCN(CCOC)c1nc(-c2ccc(C)cc2)nc2ccccc12 | . | 18µM* | 6% | ?
Cc1onc(-c2c(Cl)cccc2Cl)c1-c1nnc(-c2ccc(Cl)cc2)o1 | 6% | 16µM* | -2% | ?
COc1ccc(C(=O)N/N=C/c2cc3ccccc3[nH]c2=S)cc1 | 9% | 1.5µM* | -1% | 1.5µM*
CCOC(=O)C1=CC[C@@H](c2ccccc2)N(S(=O)(=O)c2ccc(C)cc2)[C@H]1c1ccccc1C | . | 9.2µM* | -3% | 13µM*
CCCCCC(O)(c1ccccc1)C(CN1CCOCC1)c1ccccc1 (configuration not stated) | . | ? | 1% | ?

Compound activity deposited in PubChem BioAssay by National Center for Advancing Translational Sciences (NCATS).
